# Inconclusive results are not listed. A call without a number means that no potency is given here. Active and inactive are the calls of the source. The call rests on the fitted dose curve; in most records, active means well fitted curve in the direction sought with a large enough effect in the repeat runs; inconclusive means weak or mixed curves; inactive means no such curve, though single readings can be large; an effect the other way counts as inactive or inconclusive.
# Tests used:
# [1] = qHTS assay to identify small molecule agonists of the RXR signaling pathway - cell viability counter screen (AID 1159529); settings: RXR-alpha-bla HEK293T viability, CellTiter-Glo, 16 h; series mostly up to 76.8 µM;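 further: HEK 293T cells carrying an RXR-alpha UAS beta-lactamase reporter; nearly all actives have a fitted effect of over 50% in size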
# In short: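 Tox21 10K compounds were tested for cytotoxicity against GeneBLAzer RXR-alpha HEK 293T cells grown in 2% charcoal-stripped FBS. Exposure lasted 16 hr at 37 C, 5% CO2; viability read by CellTiter-Glo luminescence.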
# [2] = qHTS assay to identify small molecule antagonists of the retinoid acid receptor (RAR) signaling pathway - cell viability counter screen (AID 1159551); settings: C3RL4 cells viability, ATP luminescence (CellTiter-Glo), 6 h; series mostly up to 92.4 µM; further: nearly all actives have a fitted effect of over 35% in size
# In short: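 Retinol-stimulated (1 uM final) C3RL4 cells, compound 6 h, 37 C; readout CellTiter-Glo luminescence (ATP) after 30 min RT incubation.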
# [3] = qHTS assay to identify small molecule antagonists of the retinoic acid receptor (RAR) signaling pathway (AID 1159552; further: nearly all actives have a fitted effect of over 50% in size); settings: C3RL4 RARE luciferase reporter, retinol-stimulated, 6 h; series mostly up to 92.4 µM
# In short: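 Overnight-plated C3RL4 reporter cells get compound, then retinol to 1 uM final; plates sit 6 hr at 37 C, 5% CO2. A luciferase reagent is added and light output recorded after 30 min at room temperature.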
# [4] = qHTS assay to identify small molecule agonists of the retinoic acid receptor (RAR) signaling pathway (AID 1159553); settings: C3RL4 RARE luciferase reporter, agonist, 6 h; series mostly up to 73.3 µM; further: potency means the concentration at half of the fitted maximal effect
# In short: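 Reporter readout comes from luciferase under RARE control in C3RL4 cells; compound exposure lasts 6 hr at 37 C in 5% CO2, and luminescence is recorded following a 30 min room-temperature incubation with reagent.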
Structure (SMILES),Potency [1],outcome [2],Potency [3],Potency [4]
C=COC(=O)C(C)(CC)CCC(C)C (stereo not drawn),inactive,inactive,,
C=CCOCC(O)CO (stereo not drawn),inactive,inactive,,
O=C(O)CCSCCC(=O)O,inactive,inactive,,
CC1=NN(c2cc(S(=O)(=O)O)ccc2Cl)C(=O)C1N=Nc1ccccc1 (stereo not drawn),inactive,inactive,inactive,68.6 µM (active)
CC(C)COC(=O)c1ccc(N)cc1,inactive,inactive,inactive,18.8 µM (active)
C=C(C)C(=O)OCCOCCOCCOCCOC(=O)C(=C)C,inactive,inactive,inactive,
O=C1NC(=O)C2CC=CCC12 (stereo not drawn),inactive,inactive,inactive,inactive
O=S(=O)(O)c1cccc(S(=O)(=O)O)c1,inactive,inactive,inactive,
C[C@H]1[C@H](NC(=O)/C(=N/OC(C)(C)C(=O)O)c2csc(N)n2)C(=O)N1S(=O)(=O)O (stereo in doubt),inactive,inactive,inactive,inactive

# Reference: PubChem BioAssay (Tox21)
